Only some compounds are listed: those with a hit (about 3.2% of all), similar ones and a draw of the others.
TsaE inh: inhibitors of E. coli YjeE (TsaE); P0AF67; purified YjeE enzyme, qHTS inhibition assay; Potency, µM; 71,000 compounds, 0.05% hits; AID 605
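Purified YjeE (10 uM) with BODIPY Texas Red-labeled ADP probe (2 uM); compounds pin-transferred, 15 min at room temperature. Binding inhibition read as decreased fluorescence polarization; ADP titration as control.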
TSHR ag: activates the human thyroid stimulating hormone receptor | P16473 | HEK293-CNG-TSHR cells (CNG channel as cAMP sensor), membrane potential dye, cAMP | Potency, µM (highest dose often 57.1 µM), for inactives: at the highest dose activation, hits mostly activators | 73,000 compounds, 0.48% hits | AID 926; active = well fitted activation curve with a large enough effect in the main read-out, with a control signal flat, not every such curve was filed as active; inconclusive = small, poorly fitted or top-dose-only effect, or a change in a side signal; inactive = no such curve, though single readings can be large or run the other way; % of control where 0% means no effect;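 also: the control signal comes from parental cells without the receptor; potency is read from the fitted curve at half-maximal effect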
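HEK 293 cells stably expressing TSHR and a cAMP-gated CNG channel; parental CNG-only cells as counterscreen. Cells preloaded 60 min with membrane potential dye plus 100 uM RO 20-1724, then compound 30 min; fluorescence read at 590 nm.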
HEK293 cAMP cs: counter-screen for TSHR agonists: cAMP increase in parental HEK293; parental HEK293 CNG cAMP sensor, membrane potential fluorescence; 73,000 compounds, 2.5% hits; AID 938; Potency, µM (highest dose often 57.1 µM), for the others: at the top dose activation, most hits filed as activators; also: potency is read from the fitted curve at half-maximal effect; % of control where 0% means no effect; nearly all actives have a fitted effect of over 55% in size
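Parental HEK 293 cells stably expressing a cAMP-gated CNG channel were loaded with membrane potential dye containing 100 uM RO 20-1724 for 60 min. Compound added for 30 min; depolarization read as fluorescence intensity at 590 nm.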
BRCT inh red: disrupts BRCA1 BRCT binding to phosphoprotein, red fluorophore readout; P38398; BRCT-phosphopeptide binding, red fluorescence polarization; Potency, µM (series often up to 76.9 µM), for inactives: at the highest dose activity change, negative = inhibition, hits mostly inhibitors; 75,000 compounds, 0.03% hits; AID 892; also: % is scaled to controls: 0 for no effect and ±100 for the full control effect
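Fluorescence polarization: 100 nM His-tagged BRCA1 BRCT with 100 nM TAMRA-labelled phospho-BACH1 decapeptide, phosphate buffer pH 7.3 with 150 mM NaCl, DTT, 0.01% Tween 20; 12 min RT. Binding inhibition seen as FP decrease.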
DNA Pol III inh: blocks replication by bacterial DNA polymerase III holoenzyme; Potency, µM (top dose mostly 57.1 µM), without a hit: at the top dose activity change, negative = inhibition; 71,000 compounds, 0.25% hits; reconstituted DNA polymerase III holoenzyme replication, biochemical; also: potency is read from the fitted curve at half-maximal effect; % is scaled to controls: 0 for no effect and ±100 for the full control effect
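Reconstituted *E. coli* holoenzyme (0.35 nM Pol III, 1 nM beta, 154 nM SSB, 2 nM primase) was preincubated with compound for 15 min at RT. Synthesis on 1.4 nM ssM13Gori ran 35 min, then was stopped with PicoGreen/EDTA and read as dsDNA fluorescence.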
BRCT inh green: inhibitors of human BRCA1 BRCT-phosphoprotein interaction (green fluorophore); P38398; BRCA1 BRCT-phosphopeptide binding, green fluorescence polarization; Potency, µM (highest dose often 76.9 µM), inactives show at the highest dose activity change, negative = inhibition, hits mostly inhibitors; 75,000 compounds, 0.05% hits; AID 875;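 also: potency is read from the fitted curve at half-maximal effect; plate controls were peptide without protein for full effect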
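Compounds were incubated for 12 min at room temperature with a complex of 100 nM fluorescein-tagged pBACH1 decapeptide and 250 nM His-tagged BRCT protein. Buffer was phosphate pH 7.3 with EDTA, DTT and Tween 20. Disruption of binding lowers the polarization signal.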
* hit, by the source's call; i = inactive; ? = inconclusive; . = no result given; [ ] = dose if it differs, or a comment. Unless noted, calls follow the shape of the dose curve; as a rule, active = well fitted curve in the direction sought with a large enough effect; inconclusive = small, poorly fitted or top-dose-only effect, or another doubt; inactive = no such curve, though single readings can be large; an effect the other way counts as inactive or inconclusive.

SMILES	TsaE inh	TSHR ag	HEK293 cAMP cs	BRCT inh red	DNA Pol III inh	BRCT inh green
O=C(NCc1ccco1)C1CCN(C(=O)c2cc3sccc3n2Cc2ccc(F)cc2)CC1	i	20µM*	28.0%	-0.4%	14.4%	0.1%
COc1ncc2nc(-c3ccc(F)cc3)c(=O)n(C)c2n1	i	0.2%	3.8%	0.1%	-1.9%	-1.7%
O=C(COc1ccccc1)Nc1ccccc1N1CCN(c2ccc(F)cc2)CC1	i	?	7.94µM*	-2.0%	7.7%	-1.8%
O=c1ccc2c(OCCCCc3ccccc3)c3ccoc3cc2o1	i	?	25.1µM*	-1.6%	0.9%	1.4%
O=C(COc1ccc(Cl)cc1)Nc1nc(-c2cccs2)cs1	i	?	25.1µM*	0.3%	-2.8%	2.6%
COc1ccc(C(=O)N2CCC[C@@]3(CCN(c4ccccc4)C3)C2)cc1	i	?	12.6µM*	-0.9%	6.5%	-3.3%
COC(=O)C/C=C\[C@@H](C)[C@@H](/C=N\O[C@@H](C)CN1CCCc2nc(C)c(C)cc21)OC	.	7.7%[11.4 µM]	24.0%[11.4 µM]	1.7%[15.4 µM]	.	-0.8%[15.4 µM]
COC(=O)[C@@]1(Cc2ccc(OC)cc2)[C@H]2c3cc(C(=O)N4CCCC4)n(CCF)c3C[C@H]2CN1C(=O)c1ccccc1	i	?	20µM*	-0.6%	-2.1%	-1.3%
CCNc1ncc2nc(CCc3ccccc3)c(=O)n(C)c2n1	i	?	?	-0.9%	0.8%	0.4%
Cc1nnc(SCC(=O)Nc2nccs2)s1	i	-0.7%	2.4%	-0.9%	0.6%	-0.4%
O=c1ccc2cc3ccoc3cc2o1	i	-0.7%	2.4%	0.4%	-6.5%	1.9%
COc1[nH]c(/N=C/c2ccccc2)c(C#N)c1C#N	i	3.1%	5.8%	31.6µM*	12.7%	25.1µM*
O=C(Oc1ccccc1)N1CCC2(CCCN(c3ncccn3)C2)CC1	i	?	20µM*	-1.3%	0.6%	1.6%
CCOC(=O)C1CCCN(CC(=O)NC2=Nc3ccccc3N=C(C)C2c2ccccc2)C1 (configuration not stated)	i	25.1µM*	29.7%	-1.9%	0.1%	7.8%
COc1cccc([C@@H]2Oc3ccc(OC)cc3/C(=N/O[C@@H](C)CN3CCCc4nc(C)c(C)cc43)[C@@H]2O)c1	.	?	3.98µM*	0.0%[15.4 µM]	.	-0.8%[15.4 µM]
O=C(CSc1nnc(C2CCCCC2)n1Cc1ccccc1)NCc1ccco1	i	?	12.6µM*	0.8%	-7.6%	-1.9%
O=C(CN(C(=O)c1cc2c(s1)CCC2)C1CCCC1)NCc1cccs1	i	?	31.6µM*	0.8%	-6.5%	0.5%
COc1cccc(Nc2ncc3nc(CCc4ccccc4)c(=O)n(Cc4cccs4)c3n2)c1	i	?	?	0.9%	-1.3%	12.9%
CCOC(=O)c1cccc(NC(=O)CSc2nnc(C3CCCCC3)n2CC)c1	i	?	25.1µM*	-2.3%	5.7%	0.9%
Nc1ncnc2c1nc(-c1ccccc1)n2[C@H]1O[C@@H](CO)[C@@H](O)[C@H]1O	i	6.3%[11.4 µM]	-4.0%[11.4 µM]	0.1%[15.4 µM]	-4.1%[11.4 µM]	1.4%[15.4 µM]
COc1cc(OC)cc(C(=O)N(Cc2nc(-c3cccc(C)c3)no2)C(C)C)c1	i	?	31.6µM*	-0.5%	2.3%	1.6%
CC(C)=NO[C@@H](C)c1cn([C@H](CO)Cc2ccccc2)nn1	.	-7.2%[11.4 µM]	-5.3%[11.4 µM]	1.8%[15.4 µM]	.	-0.4%[15.4 µM]
COc1ccccc1CNc1cc(-c2cccc(C#N)c2)ncn1	i	.	10.3%	-1.1%	4.3%	1.5%
CCc1cccc(NC(=O)CN2C(=O)NC3(CCCCCCC3)C2=O)c1	i	12.6µM*	14.0%	2.3%	2.2%	0.3%
COc1nc(N2CCCC2)nc(-n2cc(-c3ccccc3)nn2)n1	i	?	?	-1.8%	1.6%	-2.5%
O=C(CSc1nnc2scc(-c3ccccc3)n12)NCc1ccco1	i	3.4%	1.4%	-1.1%	0.1%	-1.3%
Cc1ccccc1-c1nnc(SCC(=O)NC2CCCCC2)o1	i	?	31.6µM*	-1.4%	1.3%	2.0%

Compound activity as filed in PubChem BioAssay.
